Source: PubChem BioAssay
Active and inactive are the calls of the source.

Experiments:
[1] = binders of probe aFSTL3 on microarray, primary screen, stem cell growth factor project, biochemical, small-molecule microarray, fluorescence 635/667 (AID 1064); settings: higher = more signal;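 also: measures binding of the biotinylated anti-FSTL3 antibody to printed compounds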
[2] = binders from COS7 lysate, DM2A8 probe, primary screen, torsin A project, cell lysate, small-molecule microarray, fluorescence 635/667 (AID 1065); settings: higher = more signal, COS7 lysate expressing mutant human TOR1A
[3] = binders of probe aFGF2 on microarray, primary screen, stem cell growth factor project, biochemical, small-molecule microarray, fluorescence 635/667 (AID 1067); settings: higher = more signal;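 also: measures binding of biotinylated aFGF2 protein to printed compounds on slides; z-score merges feature fluorescence and signal-to-noise across triplicate slides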
[4] = binders of probe aFGF10 on microarray, primary screen, stem cell growth factor project, biochemical, small-molecule microarray, fluorescence 635/667 (AID 1071); settings: higher = more signal;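 also: score merges 667 nm spot intensity and signal to noise from triplicate slides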
[5] = target: Neurogenic locus notch homolog protein 2 (Homo sapiens) (UniProt Q04721); assay: Notch2 binders on small-molecule microarrays, primary screen, biochemical, small-molecule microarray, 635 nm fluorescence, stem cell growth factors (AID 1073); settings: Notch2 binding, higher = more signal
[6] = target: Pro-neuregulin-1, membrane-bound isoform (Homo sapiens) (UniProt Q02297); assay: NRG1 binders on small-molecule microarrays, primary screen, psychiatric disease protein project, biochemical, small-molecule microarray, fluorescence 635/667 (AID 1075); settings: NRG1 binding, 635 nm fluorescence, higher = more signal;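 also: score combines 667 nm spot fluorescence with signal to noise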
Pro-neuregulin-1, membrane-bound isoform (Homo sapiens), sequence (Q02297 whole entry, looked up, the tested form may be a part, canonical isoform): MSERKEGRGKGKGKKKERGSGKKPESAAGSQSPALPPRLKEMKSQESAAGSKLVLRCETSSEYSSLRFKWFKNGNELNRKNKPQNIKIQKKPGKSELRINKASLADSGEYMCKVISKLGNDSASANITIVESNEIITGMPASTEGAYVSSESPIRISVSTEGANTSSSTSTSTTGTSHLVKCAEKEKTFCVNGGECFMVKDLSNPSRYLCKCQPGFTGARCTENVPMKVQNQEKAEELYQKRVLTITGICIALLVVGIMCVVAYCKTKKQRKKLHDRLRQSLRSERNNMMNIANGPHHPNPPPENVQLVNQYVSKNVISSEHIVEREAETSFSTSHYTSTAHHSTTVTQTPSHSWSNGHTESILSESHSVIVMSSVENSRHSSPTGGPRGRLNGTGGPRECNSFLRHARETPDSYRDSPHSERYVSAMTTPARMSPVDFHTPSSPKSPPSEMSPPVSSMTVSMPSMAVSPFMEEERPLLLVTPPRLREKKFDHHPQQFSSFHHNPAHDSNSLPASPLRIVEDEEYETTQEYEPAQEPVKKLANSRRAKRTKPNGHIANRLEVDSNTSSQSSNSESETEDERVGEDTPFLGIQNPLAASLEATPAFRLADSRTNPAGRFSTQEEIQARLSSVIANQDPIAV

[7] = test system: Neuregulin-1 EGF-like domain; assay: binders of neuregulin-1 EGF-like domain, primary screen, biochemical, small-molecule microarray, 635 nm fluorescence (AID 1081); settings: small-molecule microarray binding, higher = more signal;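 also: binding of the protein to compounds printed on small-molecule microarray slides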
[8] = FRG1 promoter luciferase signal modulators, primary screen, FRG1 inhibition for FSHD, cell-based, C2C12 myotubes, firefly/Renilla luciferase, luminescence (AID 1084); settings: higher = more signal, called active from +8 up or from −8 down
[9] = binders of probe aFST on microarray, primary screen, stem cell growth factor project, biochemical, small-molecule microarray, fluorescence 635/667 (AID 1086); settings: higher = more signal;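 also: score merges 667 nm fluorescence with signal-to-noise of each printed compound spot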
[10] = binders of probe aHhip on microarray, primary screen, stem cell growth factor project, biochemical, small-molecule microarray, fluorescence 635/667 (AID 1087); settings: higher = more signal;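 also: score merges spot fluorescence at 667nm with spot signal to noise ratio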
[11] = test system: PRMT1 (protein arginine N-methyltransferase 1); assay: PRMT1 binders on small-molecule microarrays, primary screen, biochemical, small-molecule microarray, 635 nm fluorescence (AID 1088); settings: small-molecule microarray binding, higher = more signal;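 also: binding of Prmt1 protein to compounds spotted on small-molecule microarray slides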
[12] = yeast growth modulation, basal conditions, primary screen, YJM789 clinical isolate, OD600, 24 h (AID 1089);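 also: growth of clinical yeast isolate S. cerevisiae YJM 789 seeded 1000 cells per well; test concentration not given here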; settings: S. cerevisiae YJM789 growth, higher = more signal, called active from +8 up or from −8 down
[13] = fission yeast growth modulation, primary screen, strain 972, OD600, 24 h, no modulator (AID 1090);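 also: basal condition with compound alone and no growth modifier present; test concentration not given here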; settings: S. pombe 972 growth, higher = more signal, called active from +8 up or from −8 down
[14] = S. cerevisiae growth modulation with rapamycin, primary screen, strain BY4716, OD600, 96 h (AID 1091); settings: higher = more signal, called active from +8 up or from −8 down; also: test concentration not given here
[15] = target: Torsin-1A-interacting protein 2 (Homo sapiens) (UniProt Q8NFQ8); assay: LULL1 binders on small-molecule microarray, primary screen, cell lysate, human LULL1 lysate, 635/667 nm fluorescence (AID 1092); settings: hLULL1 lysate binding, 635 nm fluorescence, higher = more signal;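 also: probe is lysate of COS7 cells overexpressing human LULL1; score merges per-feature 667 nm fluorescence with signal-to-noise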
Torsin-1A-interacting protein 2 (Homo sapiens), sequence (Q8NFQ8 whole entry, looked up): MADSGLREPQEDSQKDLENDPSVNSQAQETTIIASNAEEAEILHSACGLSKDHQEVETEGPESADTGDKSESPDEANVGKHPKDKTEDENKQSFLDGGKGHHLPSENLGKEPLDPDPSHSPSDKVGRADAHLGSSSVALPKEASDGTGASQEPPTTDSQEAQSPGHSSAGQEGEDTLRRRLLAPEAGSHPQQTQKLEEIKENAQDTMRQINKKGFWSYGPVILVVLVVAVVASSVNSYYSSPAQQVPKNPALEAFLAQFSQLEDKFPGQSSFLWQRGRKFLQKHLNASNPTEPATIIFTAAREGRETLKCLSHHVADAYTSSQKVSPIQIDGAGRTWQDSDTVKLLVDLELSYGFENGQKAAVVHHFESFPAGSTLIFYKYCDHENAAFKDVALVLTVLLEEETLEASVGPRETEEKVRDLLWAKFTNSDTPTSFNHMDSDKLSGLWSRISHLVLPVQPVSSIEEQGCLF

[16] = E. coli growth modulation, two-sided OD650, primary screen, E. coli filamentation project, strain DRC41, 24 h (AID 1093); settings: OD650, 24 h, higher = more signal, called active from +8 up or from −8 down;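 also: MC1000 strain lacking acrAB efflux and sulA so SOS filamentation is blocked; test concentration not given here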
[17] = small-molecule microarray binders of probe aLefty2, primary screen, biochemical, biotinylated probe, 635/667 nm fluorescence (AID 1094); settings: higher = more signal;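 also: score merges spot fluorescence near 667 nm with spot signal-to-noise ratio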
[18] = test system: Noggin (protein binding on small-molecule microarray); assay: Noggin binders on small-molecule microarray, primary screen, biochemical, 635/667 nm fluorescence (AID 1095); settings: 635 nm fluorescence, higher = more signal;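 also: score merges 667 nm feature fluorescence with signal to noise over triplicate slides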
[19] = target: Neurogenic locus notch homolog protein 3 (Homo sapiens) (UniProt Q9UM47); assay: NOTCH3 binders on small-molecule microarray, primary screen, biochemical, 635/667 nm fluorescence (AID 1096); settings: NOTCH3 binding, 635 nm fluorescence, higher = more signal
Neurogenic locus notch homolog protein 3 (Homo sapiens), sequence (Q9UM47 whole entry, looked up): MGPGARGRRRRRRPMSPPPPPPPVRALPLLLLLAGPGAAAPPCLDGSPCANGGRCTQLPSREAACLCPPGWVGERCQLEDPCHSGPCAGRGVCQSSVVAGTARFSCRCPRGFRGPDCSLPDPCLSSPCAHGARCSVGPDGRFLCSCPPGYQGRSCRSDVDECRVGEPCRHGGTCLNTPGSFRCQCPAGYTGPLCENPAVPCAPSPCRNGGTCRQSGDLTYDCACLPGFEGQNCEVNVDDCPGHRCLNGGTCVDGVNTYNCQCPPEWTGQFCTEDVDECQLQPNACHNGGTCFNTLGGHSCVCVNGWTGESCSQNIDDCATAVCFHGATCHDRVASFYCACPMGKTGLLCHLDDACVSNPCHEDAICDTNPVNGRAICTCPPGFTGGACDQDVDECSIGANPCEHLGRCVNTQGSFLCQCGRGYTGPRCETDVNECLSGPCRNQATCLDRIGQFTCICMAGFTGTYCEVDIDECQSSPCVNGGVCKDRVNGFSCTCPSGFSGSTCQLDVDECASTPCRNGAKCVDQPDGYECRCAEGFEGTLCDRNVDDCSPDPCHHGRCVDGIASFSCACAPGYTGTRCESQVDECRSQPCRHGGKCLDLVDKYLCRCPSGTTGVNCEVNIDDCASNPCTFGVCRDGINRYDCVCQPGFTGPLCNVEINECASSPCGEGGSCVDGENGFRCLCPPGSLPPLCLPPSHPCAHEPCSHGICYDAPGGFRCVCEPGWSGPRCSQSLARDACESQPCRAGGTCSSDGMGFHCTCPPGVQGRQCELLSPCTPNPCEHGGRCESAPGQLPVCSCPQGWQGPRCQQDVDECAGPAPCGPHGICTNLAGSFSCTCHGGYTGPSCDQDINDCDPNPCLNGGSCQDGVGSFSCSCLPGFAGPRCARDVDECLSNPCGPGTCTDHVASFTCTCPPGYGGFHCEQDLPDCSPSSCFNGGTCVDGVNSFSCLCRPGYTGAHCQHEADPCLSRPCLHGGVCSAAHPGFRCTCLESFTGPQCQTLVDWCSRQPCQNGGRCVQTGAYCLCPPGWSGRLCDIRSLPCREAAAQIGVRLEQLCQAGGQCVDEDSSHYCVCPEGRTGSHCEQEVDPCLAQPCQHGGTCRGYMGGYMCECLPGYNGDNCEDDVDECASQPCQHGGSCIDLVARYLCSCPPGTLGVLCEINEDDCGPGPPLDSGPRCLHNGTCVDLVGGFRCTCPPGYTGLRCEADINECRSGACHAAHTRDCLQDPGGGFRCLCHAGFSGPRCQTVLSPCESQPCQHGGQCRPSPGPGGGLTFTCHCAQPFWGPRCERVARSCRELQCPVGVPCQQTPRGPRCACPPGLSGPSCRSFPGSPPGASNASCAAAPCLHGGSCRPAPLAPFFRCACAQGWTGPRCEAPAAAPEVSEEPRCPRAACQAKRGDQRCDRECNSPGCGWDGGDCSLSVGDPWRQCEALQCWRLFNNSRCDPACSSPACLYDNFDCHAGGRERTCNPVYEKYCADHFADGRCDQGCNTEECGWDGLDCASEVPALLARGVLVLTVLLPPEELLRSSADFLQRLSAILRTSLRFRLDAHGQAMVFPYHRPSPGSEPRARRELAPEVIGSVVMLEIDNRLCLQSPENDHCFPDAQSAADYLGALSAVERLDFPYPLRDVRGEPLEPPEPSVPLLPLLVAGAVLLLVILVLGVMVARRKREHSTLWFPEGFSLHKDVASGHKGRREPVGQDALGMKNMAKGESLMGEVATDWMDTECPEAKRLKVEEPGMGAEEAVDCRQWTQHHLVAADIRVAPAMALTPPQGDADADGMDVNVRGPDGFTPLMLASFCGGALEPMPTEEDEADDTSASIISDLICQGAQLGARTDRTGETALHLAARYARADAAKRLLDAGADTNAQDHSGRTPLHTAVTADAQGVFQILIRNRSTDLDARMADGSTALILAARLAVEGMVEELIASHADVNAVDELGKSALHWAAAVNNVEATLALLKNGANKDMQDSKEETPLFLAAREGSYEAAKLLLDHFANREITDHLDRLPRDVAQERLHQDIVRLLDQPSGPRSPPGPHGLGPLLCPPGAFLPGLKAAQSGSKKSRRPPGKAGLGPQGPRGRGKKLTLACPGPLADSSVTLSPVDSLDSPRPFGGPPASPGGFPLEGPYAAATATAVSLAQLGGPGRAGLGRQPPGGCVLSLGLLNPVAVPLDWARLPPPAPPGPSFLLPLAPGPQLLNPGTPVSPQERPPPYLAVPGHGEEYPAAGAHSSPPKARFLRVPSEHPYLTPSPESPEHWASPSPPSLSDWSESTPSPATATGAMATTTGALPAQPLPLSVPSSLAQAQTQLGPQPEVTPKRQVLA

[20] = small-molecule microarray binders of probe aEGFR, primary screen, biochemical, biotinylated probe, 635/667 nm fluorescence (AID 1097); settings: higher = more signal;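 also: probe is a biotinylated anti-EGFR antibody binding compounds printed on slides; score combines fluorescence near 667 nm and signal to noise of each spot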

CO[C@H]1COC(=O)[C@H](CCSC)NC(=O)CC=C[C@@H](C)[C@H](OC)COC(=O)[C@@H](OCc2ccccc2)C=C[C@@H]1C
composite z-score [1]: -0.459
composite z-score [2]: 0.633
composite z-score [3]: -0.188
composite z-score [4]: 0.227
composite z-score [5]: 0.133
composite z-score [6]: -0.388
composite z-score [7]: 0.597
z-score [8]: 0.306 (inactive)
composite z-score [9]: -0.276
composite z-score [10]: -0.134
composite z-score [11]: 1.56
z-score [12]: -0.772 (inactive)
z-score [13]: -0.282 (inactive)
z-score [14]: -1.65 (inactive)
composite z-score [15]: -1.05
z-score [16]: -0.317 (inactive)
composite z-score [17]: -0.0131
composite z-score [18]: 1.39
composite z-score [19]: 0.472
composite z-score [20]: -0.0531

CC(CCN1CCCCc2nc(C)c(C)cc21)=NOC[C@@H](O)[C@H]1O[C@@H]2OC(C)(C)O[C@@H]2[C@H]1O
composite z-score [1]: -0.368
composite z-score [2]: 0.454
composite z-score [3]: -0.138
composite z-score [4]: 0.188
composite z-score [5]: -0.224
composite z-score [6]: 0.459
composite z-score [7]: 0.0465
z-score [8]: 0.442 (inactive)
composite z-score [9]: -0.346
composite z-score [10]: -0.136
composite z-score [11]: 0.908
z-score [12]: -1.58 (inactive)
z-score [13]: 0.186 (inactive)
z-score [14]: -0.164 (inactive)
composite z-score [15]: -0.428
z-score [16]: 0.579 (inactive)
composite z-score [17]: -0.225
composite z-score [18]: 1.07
composite z-score [19]: 0.218
composite z-score [20]: -0.0179

CCN1C(=O)[C@H]2[C@H]3[C@H](O)[C@H](O)CC(=NOCC(C)C)[C@H]3CC[C@H]2C1=O
composite z-score [1]: -0.801
composite z-score [2]: 0.328
composite z-score [3]: -0.0977
composite z-score [4]: 0.329
composite z-score [5]: 0.351
composite z-score [6]: -0.139
composite z-score [7]: 0.124
z-score [8]: 0.268 (inactive)
composite z-score [9]: 0.101
composite z-score [10]: -0.079
composite z-score [11]: -0.332
z-score [12]: -0.349 (inactive)
z-score [13]: 0.735 (inactive)
z-score [14]: 0.512 (inactive)
composite z-score [15]: -0.153
z-score [16]: 0.769 (inactive)
composite z-score [17]: -0.019
composite z-score [18]: 0.569
composite z-score [19]: 0.599
composite z-score [20]: 0.0167

CC(=O)OC[C@H]1O[C@H](CC=NOC[C@@H](O)[C@H]2O[C@@H]3OC(C)(C)O[C@@H]3[C@H]2O)C=C[C@@H]1OC(C)=O
composite z-score [1]: -0.373
composite z-score [2]: -0.487
composite z-score [3]: 0.138
composite z-score [4]: 0.416
composite z-score [5]: 1.04
composite z-score [6]: 0.758
composite z-score [7]: 1.13
z-score [8]: -0.008 (inactive)
composite z-score [9]: 0.265
composite z-score [10]: -0.0844
composite z-score [11]: 0.739
z-score [12]: 0.561 (inactive)
z-score [13]: 1.09 (inactive)
z-score [14]: 0.541 (inactive)
composite z-score [15]: 2.25
z-score [16]: 0.72 (inactive)
composite z-score [17]: -0.0708
composite z-score [18]: 0.441
composite z-score [19]: 0.492
composite z-score [20]: -0.0035

COC(=O)C(C(=O)OC)C1CCCC(=O)C1 (stereo not given)
composite z-score [1]: -0.414
composite z-score [2]: 1.45
composite z-score [3]: -0.0611
composite z-score [4]: 0.353
composite z-score [5]: 0.329
composite z-score [6]: -0.146
composite z-score [7]: -0.127
z-score [8]: 0.335 (inactive)
composite z-score [9]: 0.406
composite z-score [10]: -0.264
composite z-score [11]: -0.734
z-score [12]: 0.069 (inactive)
z-score [13]: 0.389 (inactive)
z-score [14]: 0.751 (inactive)
composite z-score [15]: 0.291
z-score [16]: -0.195 (inactive)
composite z-score [17]: -0.0362
composite z-score [18]: 0.365
composite z-score [19]: 0.655
composite z-score [20]: -0.0952
